Results on 101 compounds are retold here after PubChem BioAssay AID588855 (National Center for Advancing Translational Sciences (NCATS), 2011).

The whole screen tested about 410,000 compounds, of which about 5,000 (1.2%) were called active. Entries that show only a call come without a potency. Roughly 13% stayed inconclusive and do not appear here. Calls come from the whole dose curve; as a rule, active = well fitted inhibition curve with a large enough effect; inconclusive = small, poorly fitted or top-dose-only effect; inactive = no such curve, though single readings can be large or run the other way. Many of the other results were omitted from the sample, so actives are more common in it than they were.
Potency is the fitted concentration of half-maximal effect.

The test is described as follows: qHTS for Inhibitors of TGF-b. Note: nearly all actives have a fitted effect of over 65% in size. The settings on record: HepG2 CAGA-GFP TGF-b/SMAD3 reporter, GFP fluorescence, 18 h, TGF-beta stimulated, 500 pg/mL final; series mostly up to 46.1 µM. In a few lines:
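Read-out: total well GFP (ex488/em500-530) summed from mean per-cell fluorescence. Cells: HEPG2 CAGA-GFP, 1% FBS DMEM, 18 h at 37 degrees C with 500 pg/mL final TGF-beta. Unstimulated wells served as the full-inhibition control; stimulated DMSO wells = 0%.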
On the technique in general: Quantitative high-throughput screening tests each substance at several concentrations.
Consider `Cc1ccccc1C(=O)Nc1cc(C)c(O)c(-c2nc3ccccc3o2)c1`, for which the Potency result is “inactive”.
Consider `c1ccc(CNCc2ccc(CNCc3ccccc3)cc2)cc1`, for which the Potency result is “inactive”.
Take `OC(CBr)CN1CCCCC1` (stereo unspecified): the Potency entry was “inactive”.
Consider `COc1ccc(CNC(=O)c2cc3c(s2)-c2ccccc2OC3)cc1`, for which the Potency result is “inactive”.
The value for `Cc1ccc(-c2nnc(SCc3ccccc3C)o2)cc1` was “inactive”; that for `CC1=Nc2cc(C(=O)NCc3ccc(C)cc3)ccc2Sc2ccc(Cl)cc21` was “inactive”; that for `CCN(CC)c1ccc(NC(=O)Cn2nc3c(cc2=O)CCCC3)c(C)c1` was “inactive”.
As for `CC(=O)Nc1cnc(-c2ccc(O)cc2C)cn1`, the Potency result was “inactive”.
The value for `CCN(CC)S(=O)(=O)c1cc(C(=O)Nc2cc(S(=O)(=O)N3CCOCC3)ccc2N2CCCC2)ccc1F` was “inactive”; that for `C=C1C=C(C(F)F)n2ncc(C(=O)NCCc3ccccc3OC)c2N1` was “inactive”; that for `CCC(=O)N1CCc2cc(S(=O)(=O)NCCC(=O)Nc3cccc(C)c3C)ccc21` was “inactive”.
`CSc1nc(=O)c2c(n1C)NC(=O)CC2c1ccccc1OC(C)C` (stereo unspecified): the Potency result is “inactive”.
As to `Cc1cccc(CS(=O)(=O)c2ncc(Cl)c(C(=O)Nc3ccc(F)cc3)n2)c1`, the Potency is 6.31 µM (active).
`Fc1ccc2[nH]c3c(N4CCN(Cc5ccc6c(c5)OCO6)CC4)ncnc3c2c1`: the Potency is 17.8 µM (active).
The value for `Fc1ccc(-c2ccc(NCCN3CCOCC3)nn2)cc1` was “inactive”.
For `CC(=NNC(=S)N1CCCCCC1)c1ccccn1` the value was 1.26 µM (active).
Consider `COc1ccc(NC(=O)c2sc3nc[nH]c(=O)c3c2C)cc1`, for which the Potency result is “inactive”.
For `O=C(C1CCCN(S(=O)(=O)c2cccc3nonc23)C1)N1CCN(c2ccccc2F)CC1` (stereo unspecified) the value was “inactive”.
Turning to `CC(Sc1oc(-c2ccco2)nc1S(=O)(=O)c1ccc(Br)cc1)c1ccccc1` (stereo unspecified), the Potency result is “inactive”.
The value for `COc1cc(NC(=O)c2nc3ccccc3nc2C)cc(OC)c1OC` was “inactive”.
On to `CC(Nc1nc(N2CCN(CCO)CC2)nc2ccccc12)c1ccccc1` (stereo unspecified), for which the Potency entry was “inactive”.
In the case of `O=C(Cn1c(NCCO)nc2ccccc21)c1ccc(Cl)cc1Cl`, the Potency entry is “inactive”.
Regarding `CCOC(=O)c1ccc(NC(=O)CC2C(=O)N(c3cccc(OC)c3)C(=O)N2C2CCCCC2)cc1` (stereo unspecified), the Potency entry was “inactive”.
For `CN(C)c1ccc(/C=C2\C=Cc3ccccc32)cc1Br`, the Potency entry is “inactive”.
For `C[C@@H](NC(=O)OC(C)(C)C)c1nnc(S(=O)(=O)Cc2ccccc2)o1` the value was 14.1 µM (active); for `CCC(=O)N1c2ccccc2CC1C(=O)N1CCN(c2ccccc2)CC1` (stereo unspecified), “inactive”; for `COc1ccc(CCNc2ncnc3onc(-c4ccc(Cl)cc4)c23)c(OC)c1`, “inactive”.
For `COc1ccccc1CNC(=O)c1ccc(-n2c(C)cc3c2CCCC3)cc1` the value was “inactive”; for `Cc1ccc(S(=O)(=O)N(CC(=O)Nc2ccc(Cl)cc2Cl)c2ccccc2C)cc1`, “inactive”; for `Cc1ccc(S(=O)(=O)CCC(=O)OCC(=O)N(C)Cc2ccccc2)cc1`, “inactive”.
For `COC(=O)c1ccc(OC)c(Cn2c(=O)n(Cc3ccccc3)c(=O)c3c2c2cc(OC)ccc2n3C)c1`, the Potency result was “inactive”.
The value for `Cc1cccc(NC(=S)NCCN(C2CCCCC2)C2CCCC2)c1` was 17.8 µM (active); that for `CC(C)Oc1cc(F)ccc1-c1cc(C(=O)Nc2ccc(F)cc2)[nH]n1` was “inactive”.
The value for `CC1=NNC(=O)C1CCC(=O)N/N=C(\C)c1ccc(Cl)cc1` (stereo unspecified) was “inactive”; that for `COc1ccc(C(=O)Nc2onc3c2CCCC3)cc1` was “inactive”; that for `Cc1c(CNC(C)c2ccccc2)c(C(=O)O)c(C)n1Cc1c(F)cccc1Cl` (stereo unspecified) was “inactive”.
For `CCOC(=O)c1ccc(N2C(=O)c3n[nH]c(-c4ccco4)c3C2c2ccc(O)cc2)cc1` (stereo unspecified) the value was 15.8 µM (active).
Turning to `Cc1cc(=O)n(CC(=O)Nc2cccc([N+](=O)[O-])c2)c(-n2nc(C)cc2C)n1`, the Potency entry was “inactive”.
For the compound `CCc1nc2c(OCc3ccc(Cl)cc3Cl)cccn2c1N(C)C(=O)C(C)C`, the Potency is 12.6 µM (active).
On to `COC(=O)c1cccc(Cn2nnc3sc4c(c3c2=O)CCC(C(C)(C)C)C4)c1` (stereo unspecified), for which the Potency entry was “inactive”.
Take `O=C(NCc1ccccc1)c1ccc2c(c1)nc1n2CCCCC1`: the Potency entry was “inactive”.
For `Cc1ccc(S(=O)(=O)N(CC(=O)N/N=C/c2ccc(F)cc2)c2cccc3cccnc23)cc1` the value was “inactive”; for `COc1ccc(NC(=O)C(=O)NCc2ccco2)cc1`, “inactive”.
The value for `COc1ccc(S(=O)(=O)c2c(Nc3cccc(Cl)c3)sc(C(=O)c3ccccc3)c2N)cc1` was “inactive”.
The value for `O=C(CC1Oc2ccc(Cl)cc2NC1=O)NCc1ccccc1` (stereo unspecified) was “inactive”; that for `Cc1ccc(-c2nnc3ccc(SCC(N)=O)nn23)cc1` was “inactive”; that for `CN(CCC#N)c1ccc(C=O)cc1` was “inactive”.
As to `CCNS(=O)(=O)c1ccc(NC(=O)CSc2nc(-c3ccco3)cc(C(F)(F)F)n2)cc1`, the Potency result was “inactive”.
For `Cc1nnc(N2CCCC(C(=O)NCCN(C)C)C2)c2nn(-c3ccccc3)c(C)c12` (stereo unspecified), the Potency entry was “inactive”.
The value for `O=C(Nc1ccccc1Cl)/C(Cl)=C(\Cl)S(=O)c1ccccc1` (stereo unspecified) was 2.24 µM (active); that for `Cc1oc2c(F)c(F)c(F)c(F)c2c1S(=O)(=O)Nc1cccc(C(F)(F)F)c1` was 7.08 µM (active).
The value for `O=C1/C(=C/c2cccs2)SC(=S)N1C1CCS(=O)(=O)C1` (stereo unspecified) was 15.8 µM (active); that for `Cc1ccc(S(=O)(=O)n2nc(C)c(S(=O)(=O)N3CCCCCC3)c2C)cc1` was “inactive”; that for `Cc1ccc(S(=O)(=O)N/N=C(\c2ccccc2)C2CC2)cc1` was “inactive”.
For `CCc1ccccc1N(C)C(=O)C1CCCN(c2ncnc3onc(-c4ccc(F)cc4)c23)C1` (stereo unspecified) the value was “inactive”; for `O=C(Nc1ccccc1Cl)N1CCC(CN2CCCC2)CC1`, “inactive”.
Take `CCCn1c2ccccc2c2cnn(CC(=O)NCCCOC(C)C)c(=O)c21`: the Potency entry is “inactive”.
For `Cc1csc[n+]1CCC1CCCCC1` the value was “inactive”; for `CCOc1ccc(NC(=S)N2CCCCCC2)cc1`, “inactive”; for `Cc1ccc(CNC(=O)C2CCCN(S(C)(=O)=O)C2)cc1` (stereo unspecified), “inactive”.
The value for `CCOC(=O)C[C@H]1c2ccc(C(F)(F)F)cc2S(=O)(=O)N1c1ccccc1` was 14.1 µM (active); that for `COc1cc(OC)c(OC)cc1/C=C1\C=Cc2ccccc21` was “inactive”.
Regarding `COc1ccc(-c2onc(C)c2C)cc1S(=O)(=O)NCc1cccs1`, the Potency entry is “inactive”.
`O=C(NCc1cccs1)c1cc(-c2ccccn2)nc2ccc(Br)cc12`: the Potency entry is “inactive”.
Turning to `CC(=O)c1ccc(-c2cnc3c(NC=O)cc(-c4cccc(NS(C)(=O)=O)c4)cn23)cc1`, the Potency was 7.08 µM (active).
The value for `CCCCN(CC)CCCNC(=O)c1nn(C)c2c1CSc1ccccc1-2` was “inactive”.
The value for `CN(C)Cc1cn(-c2ccccc2)nc1-c1ccccc1` was “inactive”.
For `CC(=O)N(CN1C(=O)C2CC=CCC2C1=O)c1cccc(Cl)c1` (stereo unspecified) the value was “inactive”; for `Cc1nn(-c2ccccc2)c(C)c1/C=N/NC(=O)CSc1nc2ccccc2c(=O)n1-c1ccccc1`, 3.98 µM (active).
On to `COc1ccc(-c2nnc(SCC(=O)Nc3ccc(C(C)C)cc3)nc2-c2ccc(OC)c(OC)c2)cc1OC`, for which the Potency entry is “inactive”.
For `Cc1cccc(N2C(=O)N3[C@H](c4ccc(F)cc4)[C@@H]4C(=O)N(C5CCCCC5)C(=O)[C@@H]4[C@]3(Cc3ccccc3)C2=O)c1` the value was “inactive”; for `CCOC(=O)c1cccc(NS(=O)(=O)c2cn(C)c(C)n2)c1`, “inactive”; for `C=CCSc1nsc(NC(=O)Nc2cccc(C(C)=O)c2)n1`, 3.55 µM (active).
Consider `Cc1ccccc1CCNC(=O)C1CCN(c2nc3ccccc3nc2C(F)(F)F)CC1`, for which the Potency result was “inactive”.
The value for `O=C(NC1CC(=O)N(c2ccc(F)cc2)C1)c1cccs1` (stereo unspecified) was “inactive”; that for `Cc1ccc(NC(=O)C(=O)NCC(c2cccnc2)N2CCOCC2)cc1` (stereo unspecified) was “inactive”.
For `COc1cc(OC)c(NC(=O)c2c3c(nn2C)-c2ccccc2SC3)cc1Cl` the value was “inactive”.
Take `O=C(Cc1ccc(Cl)cc1)c1ccccc1`: the Potency entry was “inactive”.
In the case of `O=C(NNC(=O)c1ccc(-c2ccccc2)cc1)Nc1ccccc1`, the Potency result was “inactive”.
Consider `CN1CCN(c2ccc([N+](=O)[O-])c(Sc3nc4ccccc4[nH]3)c2)CC1`, for which the Potency entry was “inactive”.
Take `Cc1ccnc(NC(=O)C2CCN(S(=O)(=O)c3c(C)c(C)cc(C)c3C)CC2)c1`: the Potency was 11.2 µM (active).
Consider `COc1cc2nc(NCC(C)c3ccccc3)n3nc(-c4ccccc4)nc3c2cc1OC` (stereo unspecified), for which the Potency result was “inactive”.
Take `NC(c1ccccc1)c1csc(NC(=O)Nc2cccc(C(F)(F)F)c2)n1` (stereo unspecified): the Potency was 12.6 µM (active).
The value for `CC(C)(C)c1ccc(C(=O)C[n+]2cccc3cc(Cl)ccc32)cc1` was “inactive”.
With `O=C(Cn1ncc2c3ccccc3n(Cc3ccccc3)c2c1=O)NC1CCCCCC1`, the Potency entry is “inactive”.
For `O=C(/C=C/Nc1ccccc1)c1cnc(-c2ccccc2)s1`, the Potency entry was “inactive”.
In the case of `O=C(NCCCN1CCOCC1)c1ccc2c(c1)N(Cc1cccc(F)c1)C(=O)c1ccccc1S2`, the Potency was 11.2 µM (active).
The value for `Cc1ccc2nc(CNC(=O)c3ccccc3)[nH]c2c1` was “inactive”; that for `CCc1ccc(NC(=O)c2cc(S(=O)(=O)N3CCCC(C)C3)cn2C)cc1` (stereo unspecified) was “inactive”.
For `Cc1ccc(C(C)C)c(OCCSc2nc3ccccc3n2CC(=O)O)c1`, the Potency result is “inactive”.
For the compound `Cc1cc(C)cc(NS(=O)(=O)c2ccc(Oc3ncc(C(F)(F)F)cc3Cl)cc2)c1`, the Potency is 12.6 µM (active).
The value for `CCCN(CCC)CCNC(=O)Cn1cnc2sc(C)c(S(=O)(=O)N3CCC(C)CC3)c2c1=O` was “inactive”; that for `Cc1ccccc1S(=O)(=O)NC(=O)C1(C)CCN1C(=O)Cc1ccc(Cl)cc1Cl` (stereo unspecified) was “inactive”.
For `O=C(CSc1ncc(S(=O)(=O)c2ccc(Br)cc2)c(=O)[nH]1)Nc1ccc2c(c1)OCCO2` the value was “inactive”; for `CCOC(=O)C1CCN(c2nc3c(S(=O)(=O)c4ccc(CC)cc4)nnn3c3ccc(Cl)cc23)CC1`, “inactive”; for `Fc1cccc(Cc2c(-c3cccc(Cl)c3)nc3ccc(Br)cn23)c1`, 14.1 µM (active).
For `CN(c1ccccc1)S(=O)(=O)c1cc(C(=O)Nc2nc3ccccc3[nH]2)ccc1Cl` the value was “inactive”; for `Cc1ccc2sc(N(CCN(C)C)C(=O)/C=C/c3cccs3)nc2c1C`, “inactive”.
Regarding `CCOC(=O)c1ccc(NC(=O)CC2C(=O)N(c3ccccc3)C(=O)N2Cc2cccs2)cc1` (stereo unspecified), the Potency entry is “inactive”.
The value for `COc1ccc(-c2onc(C)c2C)cc1S(=O)(=O)NCCc1ccccc1` was “inactive”; that for `CCC1=Nc2cc(C(=O)NCCCN3CCOCC3)ccc2Sc2ccc(Br)cc21` was “inactive”.
